# In the supplement of paper PMC11417369:
# The full ranking holds about 25,000 sequences; the median of “ln(normalized median fluorescence intensity)” is about 9.7, and the highest 2% start at about 11. The list comes from a sample in which the highest values are over-represented; it also holds similar and randomly drawn sequences.
# Tested on: PfAP2-HC AP2 domain (GST-tagged)
# Test: gcPBM binding intensity (ln(normalized median fluorescence intensity)); higher = stronger DNA binding
# Summary of the method: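 For binding intensity, the highest Masliner-normalised natural-log median intensity across replicate spots of either probe orientation was taken. Protein bound to the array was stained with Alexa488 anti-GST antibody and scanned at 488 nm. The protein, GST-tagged P. falciparum DNA-binding domains from E. coli at about 25 μg on average, had been applied for 1 h to an Agilent 4 × 180k array of primer-extended double-stranded 36-bp intergenic genomic probes and negative controls.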
row,Sequence,gcPBM binding intensity (ln)
1,GTAATGAAACATTGCACACATATAATAATATAATAT [CACACA_site1422],9.84
2,ATATATTTTTAGCACAGTACAATATAATTAAATATA [XGTACX_site6779],9.62
3,TACATATATAAAAAAACACACACATATATATATATA [CACACA_site8315],9.93
4,ATTATTTTGTTTATTACATGCAGGTGTATATTACAG [TGCATGCA_site723],9.59
5,TGTTTCTAAGAATTTACACACAAAATATTTCTACAT [CACACA_site7846],9.9
6,AAAAAAAAAAAAAAAACACACACATATATATAATAT [CACACA_site9038],10.3
7,TTTTTCAGATCCTATATAGTATCATATAAATTCCAT [CACACA_negctrl_site56],9.39
8,ATAAAGAAAAATAGAAGTACATATATGCATGTTAAT [XGTACX_site4480],9.86
9,AGAAAAGAGAAATGGGCACACACACCCATATTATAT [CACACA_site8433],10.1
10,AAAATCACAAAACACACACACACAAAAAAAAAAAAA [CACACA_site1443],10.5
11,CACCCCCACAGACACACACACACACCCATATATATA [CACACA_site364],10.6
12,ACCTATTTCAAACACACACACACACCCACAAACATA [CACACA_site977],10.9
13,TACATGAATATATAAAGAAAAAAAAAAAAACACACA [XGTACX_negctrl_site350],9.79
14,AAAAATTATGGACACACACACATATATATATATATT [CACACA_site4717],10.3
15,TAGATACATAAAAGTGGTACATATATATATATATAT [XGTACX_site6263],9.85
16,ATTTCGTTCTTTTATGCACACTCAACATATAAATTA [CACACA_site8322],9.93
17,ATAAAATGAAATATATGTACGCATCACTTGTTGAAC [XGTACX_site4530],9.72
18,CATACATACAAACACACACACATATATATATATATA [CACACA_site43],10.2
19,AAAATATATATTAACACACACACAAAAAAAAAAAAA [CACACA_site1325],11.2
20,TATATACACAGACACACACACACATACACGCACATA [CACACA_site6909],10.5
21,TATAATATTAATGACTGTACTCATACGTATATTTAT [XGTACX_site5493],9.76
22,AAAAAAAAGAAAAACACACACATATTTATTTATAAC [CACACA_site6600],10.2
23,TATAATAATCCACAAGCACACACACCCACATATATA [CACACA_site8343],11.3

row,Sequence,gcPBM binding intensity (ln)
1,AAATAAATACTAGGCACACACACATATATATATATA [CACACA_site2079],11
2,AAAGAAAAAAAAAACACACACACACGCATTCAATAT [CACACA_site6169],10.7
3,TACAAACACCCATATACACACAAAAAAAAAATAAAA [CACACA_site5421],9.94
4,AATACAATTTTTAACACACACACAATAATACAGATA [CACACA_site4823],11.2
5,CATATATAAAAAAACACACACATATATATATATATA [CACACA_site1195],10.2
6,ATACGTATATAATATACATGCATATATAGCACATAC [TGCATGCA_site376],9.83
7,TAAATAAATATATATTCACACACAAACATATATATA [CACACA_site9332],10.5
8,ATCAAATAATAGCAAACACACAAAAAATAAAAAAAA [CACACA_site4146],9.93
9,TGATAATAAGCATACACACACACACTAGAAAAAAAA [CACACA_site4558],11.5
10,AAAAAAAAACAAAAAAGTACAAAATAAAAATACGTT [XGTACX_site4566],9.75
11,ATGAATAATTAATGATGTACTTAAAAAAAAAAATAT [XGTACX_site6346],9.53
12,TATAAAGACACGTACACACACTAAGTATATCCAATA [CACACA_site6855],10.5
13,ATATATGGGTAGTATACACACTGTATATTTAGGAAT [CACACA_site7357],9.91
14,AAATATAAATATACTCGTACATATATATATATATAT [XGTACX_site6940],9.72
15,ATTATAGACACGCGCACACACAACAAAAAAAAAAAA [CACACA_site9180],11.3
16,AAATTATAATATAATACACACATAAAAAAAAAAAAA [CACACA_site7],9.79
17,AAAAAATATGCATATACACACATATGTATAAATAAC [CACACA_site7090],10.1
18,TATAAAACACACACACATATATATATATATTTATAT [TGCATGCA_negctrl_site48],11.2
19,AAAAAAAAAAAAAACACACACACAAAATAAACAAAC [CACACA_site2720],10.8
20,ATTAATAAATAAATGACACACACACCCACAAAAAAA [CACACA_site8839],11.3
21,AAAAATTTGGCATACACACACACACCGACACAGACA [CACACA_site4489],10.5
22,ATATATATATAATAAACACACACATATACATATATG [CACACA_site9145],10.5
23,TATAGATACCTATACACACACACACGGACATATATA [CACACA_site7585],10.8

row,Sequence,gcPBM binding intensity (ln)
1,GCACTAAAAAAATAAACACACAGATTTATATAATAT [CACACA_site1381],9.79
2,ATTACATACACGCGCACACACAAAAAAAAAAAAAAA [CACACA_site1334],9.98
3,GTATAATAGAAACACACACACACACCCAAAAAAAAA [CACACA_site2010],10.7
4,ATATAAATAATATAAATACACACTAAAAAAAATATA [CACACA_site542],9.84
5,TATTGTAAGAAAGGCACACAGATAAAATTATTATAT [CACACA_site2921],9.87
6,TATATATTAAAACACACACACATATATATATATATA [CACACA_site3787],10.1
7,AGTCAATTTTGTGTGTCAACATTTATATAAAGAATG [TGCATGCA_negctrl_site400],9.71
8,CTAAAATACAGACACACACACACATATATATATATA [CACACA_site4150],11
9,AAAATTGAACCTGACAAGGTATTTTATTATTTATTA [TGCATGCA_negctrl_site181],9.44
10,ATGCATATATTTATGTGTACATATATTTGTAGGGGG [XGTACX_site6063],11.2
11,ATATATACCTAAGACACACACATATAGATTTATATA [CACACA_site6498],10.4
12,TAGAAAAAATAAAATAGTACACATCCAAAAAAAAAA [XGTACX_site7829],9.71
13,CACAAACACCCAAACACACACACACCGACATACATA [CACACA_site4410],11.1
14,CAGAAATAGAGATACACACACACATATATTTATGTA [CACACA_site3968],11.3
15,CAGATAGACTTATATGCATGCATTCACCTGCCAACA [TGCATGCA_site158],9.66
16,GTCATATATAATTGTTGTACATTTTTATAATTATGT [XGTACX_site8091],9.83
17,CACATACATATATACACACACAAAATAATAAAATAA [CACACA_site2308],10.4
18,TAATAGAATATGATGGTGCAGCAGTCTTATTTTTCA,9.61
19,AATATATATAAATAAACACACACAAATATAATAAAA [CACACA_site9176],10.8
20,AAAAAAAAAAAACACACACACAAATACAAATACATA [CACACA_site415],11.5
21,AATATCTAAATAAAGTGTACTTACCTTATTAATTAT [XGTACX_site2276],9.64
22,AGTATACGCAAACACACACACACAAAAAAAAAAAAA [CACACA_site426],11.2
23,ATTTTTTCTTTTTTTTTTCCGTTTTTTTGGACATTT [CACACA_negctrl_site1174],9.75

row,Sequence,gcPBM binding intensity (ln)
1,TATGAAAAAATATATACACACATAATAAAGGTATAT [CACACA_site3737],9.9
2,ATGCACTCATTGTGCACACGCATATTACGAAAAGAA [CACACA_site2638],9.86
3,GATATGTTTTCCTAGGTTCATGATGATAGGTAGTTT [XGTACX_negctrl_site217],9.83
4,AGAACAATTCTGTGGTGTACCAAAAAAAATTTAATT [XGTACX_site8082],9.8
5,TACTTAAAAAAAAAAAAAATAAATATTATGTATTAT [CACACA_negctrl_site138],9.36
6,TAATAAATCAAATGCACACACACAAAAAAAAAAAAA [CACACA_site161],10.3
7,GTTATAGAAGCATTCACACACACACCCACATACACA [CACACA_site1465],11.2
8,AAAATACAGAAACACACACACACACCCATATATATA [CACACA_site3559],10.7
9,TACACGCTAAAATACACACACACACCCACATATATA [CACACA_site4153],10.6
10,AAAACAGACAAACACACACACACATATATATATATA [CACACA_site3393],10.6
11,AATATTCATATGCAGGTGCATTAATTTTTATTAATT,9.65
12,CAAATACACCAACACACACACACAAAAAAAAAAAAA [CACACA_site514],11.3
13,AACACGCGCAGACACACACACACACGCACATATATA [CACACA_site7104],10.9
14,AAAGTTACATTCGACACACACATAACAACTAAATAA [CACACA_site3419],10.1
15,TTTTTATTTATTAATACACACACACCCACCCACAAA [CACACA_site7965],10.4
16,ATCAAGCACGAACACACACACACACGCACGCCCACA [CACACA_site6308],11.4
17,TTATTCTTTTAATATACACACTTTGTCTTTTCGCGC [CACACA_site5525],9.9
18,AACGTCTTTTTTTTTTTTTTTCTTTTTTTTTTTATT [CACACA_negctrl_site303],9.86
19,AAAAAAAACAGACACACACACACATATACATACATA [CACACA_site2665],11.5
20,TATTACATACCTTATTGTACAAATTATATATTAAAG [XGTACX_site7334],9.54
21,TATATGCTATAATATACACACATACCTATATTTATA [CACACA_site6383],9.94
22,ACAAGAGAAAAAAATACACACAAGATAAAAATGTAT [CACACA_site607],9.95
